TDP1 cell noCPT: qHTS for Inhibitors of human tyrosyl-DNA phosphodiesterase 1 (TDP1): qHTS in cells in absence of CPT | Potency, µM (series often up to 46.2 µM), hits mostly inhibitors | AID 686978, 2013 | DT40 Tdp1-/- hTDP1 cells, no CPT, ATP luminescence, 48 h | 420,000 tested, 15% active; further: nearly all actives have a fitted effect of over 55% in size
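Luminescent ATP content (CellTiter-Glo) served as the growth readout. Knockout chicken DT40 cells expressing human TDP1 were exposed to compounds without camptothecin for a minimum 48 hr at 37 °C.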
HT1080 IDH1KD tx: toxicity to HT-1080 IDH1 knockdown cells (counter line); HT-1080 IDH1 knockdown viability, ATP luminescence, 48 h; Potency, µM (titrated, usually from 46.1 µM), usual class: cytotoxic; 360,000 tested, 2% active
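Knockdown cells (IDH1KD HT-1080) received compounds 2 h after plating at 750 cells/well and were kept 48 h at 37 °C in 5% FBS RPMI. A CellTiter-Glo luminescence read gave % activity for curve fitting.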
DT40 TDP1 CPT: DT40-hTDP1 cell growth loss with CPT; chicken DT40 Tdp1-/-;hTDP1 cells + 20 nM CPT, ATP luminescence, 48 h; AID 686979; Potency, µM (titrated, usually from 46.2 µM), hits mostly inhibitors; 420,000 tested, 12% active; further: nearly all actives have a fitted effect of over 55% in size
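Cell growth measured by CellTiter-Glo luminescence after a minimum 48 h, 37 C compound exposure with 20 nM CPT in Tdp1-knockout DT40 cells stably expressing hTDP1, seeded 400/well; qHTS titration format.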
HT1080-NT tox: kills 2HG-producing HT-1080-NT fibrosarcoma cells; HT-1080-NT fibrosarcoma viability, CellTiter-Glo ATP luminescence, 48 h; 360,000 tested, 1.6% active; Potency, µM (titrated, usually from 46.1 µM), hits mostly cytotoxic;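 further: NT is the 2HG producing partner of a matched IDH1 knockdown line; nearly all actives have a fitted effect of over 55% in size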
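Toxicity toward the 2HG-producing NT line was scored as %Activity, normalised to DMSO and no-cell wells, from CellTiter-Glo luminescence after 48 hours' treatment.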
HepG2 tox: counter-screen for TGF-b inhibitors: cytotoxicity in HepG2 cells. HepG2 CAGA-GFP viability, ATP luminescence, 18 h. 410,000 tested, 0.76% active. Potency, µM (highest dose often 46.1 µM), usual class: cytotoxic
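HepG2 CAGA-GFP cells (1000/well, DMEM with 1% FBS) received compound, then TGF-beta at 500 pg/mL final, and were incubated 18 hours at 37 degrees C. Viability was read by CellTiter-Glo luminescence. Media-only wells were set as complete cell-killing and DMSO as no toxicity.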
TGFb inhibitor: TGF-b pathway inhibition. Potency, µM (doses to about 46.1 µM), hits mostly inhibitors. HepG2 CAGA-GFP TGF-b/SMAD3 reporter, GFP fluorescence, 18 h; TGF-beta stimulated, 500 pg/mL final. 410,000 tested, 1.2% active; further: nearly all actives have a fitted effect of over 65% in size
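Cell-based qHTS in HEPG2 carrying a CAGA-GFP Smad reporter; compounds added before 500 pg/mL final TGF-beta, 18 h incubation at 37 degrees C, GFP fluorescence quantified per cell by imaging cytometry.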
A number is an active result. Hits are enriched below; roughly 17% of the tested compounds scored in any of these assays. The call rests on the fitted dose curve; in most records, active means well fitted curve in the direction sought with a large enough effect; inconclusive means small, poorly fitted or top-dose-only effect, or another doubt; inactive means no such curve, though single readings can be large; an effect the other way counts as inactive or inconclusive.

What do the screens show for `CCNC(=O)/C(=C/c1ccco1)NC(=O)/C=C/c1ccccc1`?
TDP1 cell noCPT: inactive; HT1080 IDH1KD tx: inactive; DT40 TDP1 CPT: inactive; HT1080-NT tox: inactive; HepG2 tox: inactive; TGFb inhibitor: inactive

How did Cc1cc(-c2ccccc2)nc(N/N=C/c2ccc(N(C)C)cc2)n1 do in these assays?
TDP1 cell noCPT: 14.6µM; HT1080 IDH1KD tx: inactive; DT40 TDP1 CPT: inconclusive; HT1080-NT tox: inactive; HepG2 tox: inactive; TGFb inhibitor: inconclusive

What do the screens show for `Cc1cc(O)ccc1Nc1nc2ccccc2nc1Nc1ccc(O)cc1C`?
TDP1 cell noCPT: 5.2µM; HT1080 IDH1KD tx: inactive; DT40 TDP1 CPT: 8.2µM; HT1080-NT tox: inactive; HepG2 tox: inactive; TGFb inhibitor: inconclusive

Results for CNc1ncnc2c1ncn2[C@H]1CN(Cc2ccc(F)cc2)C[C@@H](CO)O1 ?
TDP1 cell noCPT: inactive; HT1080 IDH1KD tx: inactive; DT40 TDP1 CPT: inactive; HT1080-NT tox: inactive; HepG2 tox: inactive; TGFb inhibitor: inactive

How did CNC(=O)c1ccc(CSc2nc3cccnc3n2Cc2cccc(F)c2)cc1 do in these assays?
TDP1 cell noCPT: 18µM; DT40 TDP1 CPT: 3.7µM; HepG2 tox: inactive; TGFb inhibitor: inactive

How did O=C(c1cc2ccccc2[nH]1)c1cc2cc(O)ccc2[nH]1 do in these assays?
TDP1 cell noCPT: 15.8µM; DT40 TDP1 CPT: inconclusive; HepG2 tox: inactive; TGFb inhibitor: inconclusive

Results for Cc1cccc(C(C)C)c1NC(=O)COC(=O)CCC(=O)N(CC(C)C)c1c(N)n(CC(C)C)c(=O)[nH]c1=O ?
TDP1 cell noCPT: inactive; HT1080 IDH1KD tx: inactive; DT40 TDP1 CPT: inactive; HT1080-NT tox: inactive; HepG2 tox: inactive; TGFb inhibitor: inactive

How did COc1ccc(CNC(=O)CCc2c(C)nc3cc(-c4ccc(OC)cc4OC)nn3c2C)cc1 do in these assays?
TDP1 cell noCPT: inconclusive; DT40 TDP1 CPT: inconclusive; HepG2 tox: inactive; TGFb inhibitor: inactive

Results for CCOc1ccc(CCNC(=O)c2ccc3c(c2)N(Cc2ccccc2F)C(=O)c2ccccc2S3=O)cc1OCC (centres undefined) ?
TDP1 cell noCPT: 23.1µM; DT40 TDP1 CPT: inconclusive; HepG2 tox: inactive; TGFb inhibitor: inactive

Results for O=C(Cc1cccc2ccccc12)N/N=C/c1ccc2cccc(O)c2n1 ?
TDP1 cell noCPT: 15µM; HT1080 IDH1KD tx: 23µM; DT40 TDP1 CPT: inconclusive; HT1080-NT tox: inconclusive; HepG2 tox: inactive; TGFb inhibitor: inconclusive

What do the screens show for `O=C(NCC1Cc2cccc(-c3cnccn3)c2O1)C1COc2ccccc2O1` (centres undefined)?
TDP1 cell noCPT: inactive; DT40 TDP1 CPT: inactive

How did COc1cccc(S(=O)(=O)N(C)C[C@@H]2OCc3cnnn3CCCC(=O)N([C@H](C)CO)C[C@H]2C)c1 do in these assays?
TDP1 cell noCPT: inconclusive; HT1080 IDH1KD tx: inactive; DT40 TDP1 CPT: inactive; HT1080-NT tox: inactive; HepG2 tox: inactive; TGFb inhibitor: inactive

How did N#Cc1ccccc1NC1=CC(=O)CCC1 do in these assays?
TDP1 cell noCPT: inactive; HT1080 IDH1KD tx: inactive; DT40 TDP1 CPT: inactive; HT1080-NT tox: inactive; HepG2 tox: inactive; TGFb inhibitor: inactive

What do the screens show for `O=C(Nc1ccccc1SC(=O)c1ccccc1)c1ccccc1`?
TDP1 cell noCPT: 4.61µM; HT1080 IDH1KD tx: inactive; DT40 TDP1 CPT: 3.26µM; HT1080-NT tox: inactive; HepG2 tox: inactive; TGFb inhibitor: inactive

Results for CCOc1ccc(NC(=O)CCS(=O)(=O)c2cccc3nonc23)cc1 ?
TDP1 cell noCPT: inactive; DT40 TDP1 CPT: inactive; HepG2 tox: inactive; TGFb inhibitor: inactive

What do the screens show for `CC1(C)CC(N2CCCC2)=CC(=[N+]2CCCCC2)C1`?
TDP1 cell noCPT: 0.26µM; HT1080 IDH1KD tx: inconclusive; DT40 TDP1 CPT: 0.41µM; HT1080-NT tox: inconclusive; HepG2 tox: inactive; TGFb inhibitor: inconclusive
